Inconclusive results are not listed. Unless noted, the call rests on the fitted dose curve; in most records, active means well fitted curve in either direction with a large enough effect (not every such curve was filed as active); inconclusive means small, poorly fitted or top-dose-only effect, or another doubt; inactive means flat fitted curve, though single readings scatter.
How the values were obtained:
[1] = AP1 Signaling Pathway (AID 357); details: ME-180 AP-1-bla reporter, EGF-induced, beta-lactamase ratio, 5 h; at 17.2 µM (top of the series) unless noted;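 further: ME-180 reporter cells stimulated with EGF at its EC50 level; on the % scale 0 is the no-effect control and ±100 the full control effect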
Outline: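 Beta-lactamase reporter under AP-1 response element, ME-180 background. Stimulus: EC50 EGF. Compound exposure 5 h, 37 °C. Detection: CCF4, 2.5 h RT, 460/530 nm. Values: AC50 from titration.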

[2] = NFAT Signaling Pathway (AID 444); details: Jurkat NFAT-bla M1, carbachol, beta-lactamase ratio, 5 h; at 17.2 µM (top of the series) unless noted;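 further: carbachol stimulus at about its EC50 of 1 µM final; on the % scale 0 is the no-effect control and ±100 the full control effect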
Outline: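 Jurkat cells with NFAT-driven β-lactamase reporter and co-expressed M1 receptor, stimulated with carbachol (final 1 uM, ~EC50), compound titration, 5 h at 37 °C. CCF4 loaded 1 h at RT; 460/530 nm ratio gave %activity and AC50.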

[3] = Stat Signaling Pathway (AID 446); details: ME-180 (cervical carcinoma) SIE beta-lactamase reporter, IL-6 stimulated, 5 h; at 17.2 µM (top of the series) unless noted;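 further: ME-180 cervical cancer cells given 40 pM IL-6 alongside compound; SIE-controlled beta-lactamase reporter measured as 460/530 nm FRET emission ratio; on the % scale 0 is the no-effect control and ±100 the full control effect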
Outline: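 Emission at 460 and 530 nm (excitation 405 nm) reports SIE-controlled beta-lactamase in ME-180 cells. Cells received compound with 40 pM IL-6 for 5 hrs at 37 C; data scaled between 300 pM IL-6 and 125 nM JAK-inhibitor controls.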

[4] = molecular target: Glucocorticoid receptor (Homo sapiens) (UniProt P04150); experiment: GR-GFP Redistribution (AID 450;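 active means compounds whose dose series gives a full or clear partial fitted curve of increased nuclear translocation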; further: potency means the concentration at half of the fitted maximal effect)
Glucocorticoid receptor (Homo sapiens), sequence (P04150 whole entry, looked up): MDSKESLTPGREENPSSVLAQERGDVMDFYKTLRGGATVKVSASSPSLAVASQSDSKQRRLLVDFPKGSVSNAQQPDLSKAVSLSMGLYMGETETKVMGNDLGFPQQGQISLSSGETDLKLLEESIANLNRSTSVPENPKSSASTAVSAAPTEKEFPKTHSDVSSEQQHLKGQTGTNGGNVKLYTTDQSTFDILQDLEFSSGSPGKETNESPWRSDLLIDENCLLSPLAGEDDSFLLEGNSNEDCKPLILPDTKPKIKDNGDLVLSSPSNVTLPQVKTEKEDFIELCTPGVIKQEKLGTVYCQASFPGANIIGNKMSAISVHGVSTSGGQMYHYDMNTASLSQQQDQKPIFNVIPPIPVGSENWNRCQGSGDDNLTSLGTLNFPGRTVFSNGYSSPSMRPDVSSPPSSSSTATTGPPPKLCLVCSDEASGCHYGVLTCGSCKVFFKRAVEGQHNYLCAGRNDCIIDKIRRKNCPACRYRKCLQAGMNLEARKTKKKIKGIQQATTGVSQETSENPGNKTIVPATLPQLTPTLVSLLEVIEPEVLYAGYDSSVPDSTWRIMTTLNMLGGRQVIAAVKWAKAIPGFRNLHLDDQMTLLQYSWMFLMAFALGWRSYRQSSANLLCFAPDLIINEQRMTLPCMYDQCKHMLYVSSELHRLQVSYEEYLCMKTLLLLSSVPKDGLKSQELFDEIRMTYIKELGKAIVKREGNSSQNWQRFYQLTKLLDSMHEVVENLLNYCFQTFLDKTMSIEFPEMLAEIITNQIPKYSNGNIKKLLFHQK

CCCCOc1ccc(C)cc1CN(CCO)CCO
inactive: activity change, negative = inhibition [1] 27.9% | activity change, negative = inhibition [2] -9.6% | activity, negative = inhibition [3] 5.48% | Potency [4] > 20.6 µM

CCCn1nnc(NC(=O)c2cc(Br)cc(Br)c2OC)n1
inactive: activity change, negative = inhibition [1] -4.03% | activity change, negative = inhibition [2] -11.1% | activity, negative = inhibition [3] -4.41% | Potency [4] > 20.6 µM

Cc1cc(C)n(-c2c(F)c(F)c(CN3CCCCC3)c(F)c2F)n1
inactive: activity change, negative = inhibition [1] -3.48% | activity change, negative = inhibition [2] -27.9% | activity, negative = inhibition [3] 5.23% | Potency [4] > 20.6 µM

CSc1nc2sc3c(c2c2nncn12)CCC3
inactive: activity change, negative = inhibition [1] -7.57% | activity change, negative = inhibition [2] -18% | activity, negative = inhibition [3] -3.42% | Potency [4] > 20.6 µM

COC(=O)C(NC(C)=O)(Nc1nc2ccc(S(C)(=O)=O)cc2s1)C(F)(F)F (centres undefined)
inactive: activity change, negative = inhibition [1] -0.134% | activity change, negative = inhibition [2] 7% | activity, negative = inhibition [3] -5.35% | Potency [4] > 20.6 µM

NS(=O)(=O)c1ccc(-c2ccc(C=NC3CCS(=O)(=O)C3)o2)cc1 (centres undefined)
inactive: activity change, negative = inhibition [1] 19.2% | activity change, negative = inhibition [2] -3.68% | activity, negative = inhibition [3] -5.15% | Potency [4] > 20.6 µM

COC(=O)Sc1nc(N2CCOCC2)c2c(c1C#N)CC(C)(C)OC2
inactive: activity change, negative = inhibition [1] -17.4% | activity change, negative = inhibition [2] -7.69% | activity, negative = inhibition [3] -18.3% | Potency [4] > 20.6 µM

COc1ccc(C2=Nn3c(nnc3-c3cccnc3)SC2)cc1OC
inactive: activity change, negative = inhibition [1] -11.2% | activity change, negative = inhibition [2] -23% | activity, negative = inhibition [3] -17.6% | Potency [4] > 20.6 µM

Cc1nn(CC(=O)N2CCOCC2)c(=O)c2ccccc12
inactive: activity change, negative = inhibition [1] 10.7% | activity change, negative = inhibition [2] 8.23% | activity, negative = inhibition [3] 1.28% | Potency [4] > 20.6 µM

O=C1CCC(=O)N1c1nc2n(n1)C(c1ccccc1)C=C(c1ccc(Br)cc1)N2 (centres undefined)
inactive: activity change, negative = inhibition [1] -22.1% | activity change, negative = inhibition [2] 3.81% | activity, negative = inhibition [3] -13.7% | Potency [4] > 20.6 µM

Cc1nn(CC(=O)NCCN2CCOCC2)c(=O)c2ccccc12
inactive: activity change, negative = inhibition [1] 5.98% | activity change, negative = inhibition [2] 20% | activity, negative = inhibition [3] 8.76% | Potency [4] > 20.6 µM

Cn1c(=O)c2c3c(sc2n2c(SCC(=O)c4ccccc4)nnc12)COC(C)(C)C3
inactive: activity change, negative = inhibition [1] 5.44% | activity change, negative = inhibition [2] -28.1% | activity, negative = inhibition [3] 4.51% | Potency [4] > 20.6 µM

Nc1ccc(Cl)cc1/C(=N/O)c1ccccc1
inactive: activity change, negative = inhibition [1] -16.4% | activity change, negative = inhibition [2] -13.5% | activity, negative = inhibition [3] -5.27% | Potency [4] > 20.6 µM

COc1ccccc1N1CCN(C2CCN(C(=O)c3cccs3)CC2)CC1
inactive: activity change, negative = inhibition [1] 4.38% | activity change, negative = inhibition [2] -21.8% | activity, negative = inhibition [3] 19.6% | Potency [4] > 20.6 µM

COc1ccc(-c2nc3n(c2Br)CCC3)cc1
inactive: activity change, negative = inhibition [1] -3.45% | activity change, negative = inhibition [2] 1.51% | activity, negative = inhibition [3] 0.643% | Potency [4] > 20.6 µM

O=CNC(=O)c1ccccc1C(=O)O
inactive: activity change, negative = inhibition [1] -3.37% | activity change, negative = inhibition [2] 3.48% | activity, negative = inhibition [3] 20.3% | Potency [4] > 20.6 µM

Cc1onc(-c2ccccc2Cl)c1C(=O)N1CCN(c2nc3ccccc3s2)CC1
inactive: activity change, negative = inhibition [1] -24.2% | activity change, negative = inhibition [2] -4.08% | activity, negative = inhibition [3] -3.09% | Potency [4] > 20.6 µM

Cn1c(=O)[nH]c(=O)c2c1nc(N(CCO)Cc1ccccc1)n2Cc1ccccc1Cl
inactive: activity change, negative = inhibition [1] -1.99% | activity change, negative = inhibition [2] -6.08% | activity, negative = inhibition [3] -4.12% | Potency [4] > 20.6 µM

CC(=O)N1CCN(c2nc(CC(C)C)c3c(c2C#N)CCC3)CC1
inactive: activity change, negative = inhibition [1] -24.1% | activity change, negative = inhibition [2] -8.91% | activity, negative = inhibition [3] -3.38% | Potency [4] > 20.6 µM

Cc1ccc(C2CC(C(F)(F)F)n3ncc(C(N)=O)c3N2)cc1 (centres undefined)
inactive: activity change, negative = inhibition [1] -3.17% | activity change, negative = inhibition [2] 2.37% | activity, negative = inhibition [3] 5.84% | Potency [4] > 20.6 µM

CCOC(=O)c1[nH]c2ccccc2c1NC(=O)CCN1CCN(C(=O)OCC)CC1
inactive: activity change, negative = inhibition [1] -2.19% | activity change, negative = inhibition [2] 1.86% | activity, negative = inhibition [3] -0.665% | Potency [4] > 20.6 µM

COC(=O)c1[nH]c2ccc(Cl)cc2c1NC(=O)C1CC1
inactive: activity change, negative = inhibition [1] -4.32% | activity change, negative = inhibition [2] -26.4% | activity, negative = inhibition [3] 1.62% | Potency [4] > 20.6 µM

CN(C)C=C1C(=O)c2ccccc2C1=O
inactive: activity change, negative = inhibition [1] 6.29% | activity change, negative = inhibition [2] 3.97% | activity, negative = inhibition [3] 1.64% | Potency [4] > 20.6 µM

Oc1ccc2c(c1)C1CCCC1(N1CCOCC1)O2 (centres undefined)
inactive: activity change, negative = inhibition [1] -13.6% | activity change, negative = inhibition [2] 16.1% | activity, negative = inhibition [3] 2.31% | Potency [4] > 20.6 µM

COC(=O)NC(Nc1sc2c(c1C(N)=O)CCCC2)(C(=O)OC)C(F)(F)F (centres undefined)
inactive: activity change, negative = inhibition [1] 2.66% | activity change, negative = inhibition [2] 11.9% | activity, negative = inhibition [3] 5.04% | Potency [4] > 20.6 µM

N#Cc1nc(COc2ccc(Br)cc2)oc1NCCN1CCOCC1
inactive: activity change, negative = inhibition [1] -17.9% | activity change, negative = inhibition [2] 10.5% | activity, negative = inhibition [3] 1.36% | Potency [4] > 20.6 µM

Reference: PubChem BioAssay (NCATS)
